Assay results taken from PubChem BioAssay (NCI).
About 83,000 compounds went through this panel and 20% of them were active in at least one assay; those are over-represented in the sample as a whole.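 Results are percent growth after 48 hours of single-concentration exposure. 100 means growth as in untreated cells, lower positive values show inhibition; negative values down to -100 show cell death.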 Active and inactive are the calls of the source. How the source made its calls: active means growth percent below 10; inactive means the rest.

Columns and labels:
Experiment in all cases: NCI-60 one-dose screen, 48 h (100 = growth as untreated, 0 = no growth, -100 = all killed)
Settings in all cases: 10 µM unless noted
[1] = tested on: NCI-H23 lung
[2] = tested on: NCI-H226 lung
[3] = tested on: NCI-H322M lung
[4] = tested on: HOP-62 NSCLC
[5] = tested on: NCI-H460 lung
[6] = tested on: HOP-92 NSCLC
[7] = tested on: A549/ATCC NSCLC
[8] = tested on: 786-0 renal
[9] = tested on: DU-145 prostate
[10] = tested on: K-562 leukemia
[11] = tested on: MDA-MB-231 breast
[12] = tested on: RXF 393 renal
[13] = tested on: SF-268 CNS
[14] = tested on: SF-295 CNS
[15] = tested on: SF-539 CNS
[16] = tested on: UACC-257 melanoma
[17] = tested on: M14 melanoma
[18] = tested on: MALME-3M melanoma
[19] = tested on: COLO 205 colon

Measured: growth

CC(=O)C1CCC2C3CC(C)=C4CC(O)CCC4(C)C3CCC12C (stereo not given)
inactive: [1] 99.5% | [2] 93.4% | [3] 103% | [4] 124% | [5] 109% | [6] 102% | [7] 99.6% | [8] 94.3% | [9] 119% | [10] 86.1% | [11] 101% | [12] 111% | [13] 102% | [14] 113% | [15] 90.7% | [16] 117% | [17] 98.1%

O=C(c1ccc(OCCN2CCCCC2)cc1)c1c(-c2ccc(O)cc2)sc2cc(O)ccc12
inactive: [1] 82.5% | [2] 92.3% | [3] 114% | [4] 89.2% | [5] 93.5% | [6] 66.7% | [7] 91.6% | [8] 74.7% | [18] 99.4% | [11] 72.2% | [12] 70.2% | [13] 84.3% | [14] 106% | [15] 98.6% | [16] 92.8% | [17] 93.3%

FC(F)(F)c1cc(-c2nnc3n2N=C(Cl)CS3)cc(C(F)(F)F)c1
inactive: [1] 93% | [2] 99.8% | [3] 111% | [4] 98.5% | [5] 107% | [6] 102% | [8] 93.5% | [19] 96.5% | [9] 112% | [10] 83.4% | [18] 99% | [11] 112% | [13] 115% | [15] 109% | [17] 84.6%

CCOC(=O)C(CCCCC(NC(C)=O)(C(=O)OCC)C(=O)OCC)(NC(C)=O)C(=O)OCC
inactive: [1] 103% | [2] 105% | [3] 105% | [4] 102% | [5] 103% | [6] 94.9% | [8] 99.4% | [19] 107% | [9] 113% | [10] 108% | [18] 108% | [11] 111% | [12] 102% | [13] 100% | [14] 99.3% | [15] 109% | [17] 105%

CC(C)(C)c1cc(C[P+](c2ccccc2)(c2ccccc2)c2ccccc2)cc(C(C)(C)C)c1O
active: [1] -6.21% | [3] -9.5% | [4] 8.73% | [5] 3.54% | [6] -32.6% | [8] 8.5% | [19] -92.6% | [10] 3.48% | [18] -18.1% | [14] -3.88% | [15] 3.24%
inactive: [2] 32.3% | [9] 20.5% | [11] 27.9% | [12] 11.7% | [13] 19.4% | [17] 11.7%

COc1cc2c(cc1OC)-c1cc(OC)c(OC)cc1C(CN(C)C)C2 (stereo not given)
active: [4] -57.2% [100 µM] | [14] 4.33% [100 µM]
inactive: [1] 51.8% [100 µM] | [2] 18.4% [100 µM] | [3] 38.9% [100 µM] | [5] 67.7% [100 µM] | [6] 21.4% [100 µM] | [8] 16.9% [100 µM] | [19] 100% [100 µM] | [9] 45.3% [100 µM] | [10] 77.6% [100 µM] | [18] 44.1% [100 µM] | [11] 39.7% [100 µM] | [12] 41.6% [100 µM] | [13] 39% [100 µM] | [17] 69.5% [100 µM]

CCCCCc1c(C)[nH]c(/C=C2\N=C(c3ccc[nH]3)C=C2Oc2ccc(OC)cc2)c1C
active: [1] -67.1% [100 µM] | [2] -15.7% [100 µM] | [3] -6.72% [100 µM] | [4] -54.5% [100 µM] | [5] -46.1% [100 µM] | [6] -12.6% [100 µM] | [8] -92.2% [100 µM] | [19] -83.9% [100 µM] | [9] -59.2% [100 µM] | [10] -14.6% [100 µM] | [18] -75.4% [100 µM] | [11] -71.2% [100 µM] | [12] -68.3% [100 µM] | [13] -83.5% [100 µM] | [14] -82.1% [100 µM] | [17] -94.7% [100 µM]

Cc1cc(Nc2c3ccccc3nc3ccccc23)ccc1NS(C)(=O)=O
active: [6] -5.41%
inactive: [1] 47% | [2] 41.8% | [3] 34.3% | [4] 36.9% | [5] 14.4% | [8] 39.8% | [19] 18.3% | [9] 29.3% | [10] 17.7% | [18] 44.1% | [11] 50% | [12] 35% | [13] 37.5% | [14] 34.4% | [15] 15% | [17] 45.1%

O=C1OC(/C=C/c2ccccc2)=NC/1=C/c1ccccc1[N+](=O)[O-]
inactive: [1] 106% | [2] 93.3% | [3] 84.6% | [4] 91.4% | [5] 103% | [6] 81.2% | [8] 97.6% | [19] 98% | [9] 105% | [10] 106% | [18] 96.9% | [11] 99% | [12] 116% | [13] 99.7% | [14] 97.4% | [15] 89.8% | [17] 99.6%

CCCCCCCCCCCCCC
inactive: [1] 92.5% | [2] 106% | [3] 105% | [4] 98.2% | [5] 108% | [6] 91.3% | [8] 99.4% | [19] 108% | [9] 135% | [10] 113% | [18] 113% | [12] 112% | [13] 120% | [14] 99.2% | [15] 109% | [17] 115%

N/C(=N\O)c1ncc(-c2ccc(C(F)(F)F)cc2)c(NC2CCCCCC2)n1
active: [1] -78.9% [100 µM] | [2] -42.4% [100 µM] | [3] -95.8% [100 µM] | [4] -74.2% [100 µM] | [5] -64.8% [100 µM] | [6] -89.5% [100 µM] | [8] -91.5% [100 µM] | [19] -58.2% [100 µM] | [9] -96.1% [100 µM] | [10] -60.4% [100 µM] | [18] -92.6% [100 µM] | [11] -66.3% [100 µM] | [12] -67% [100 µM] | [13] -89.4% [100 µM] | [14] -94.7% [100 µM] | [17] -91.9% [100 µM]

COc1cc(OC)c(C(=O)/C=C/c2cccc(OC(C)=O)c2)cc1CC=C(C)C
inactive: [1] 72.2% | [2] 69.6% | [3] 98.9% | [4] 114% | [5] 89.4% | [6] 56.5% | [8] 91.4% | [19] 111% | [9] 69.2% | [10] 16.5% | [18] 122% | [11] 77.6% | [13] 70.4% | [14] 97.7% | [15] 90.6% | [17] 87.6%

ClC1=NC(Cl)C(Cl)=N/C1=N\c1ncn[nH]1 (stereo not given)
inactive: [1] 62.8% | [2] 106% | [3] 89.2% | [4] 39.3% | [5] 73.3% | [8] 81.2% | [11] 72.7% | [13] 33.8% | [14] 101% | [15] 67.5% | [17] 39.2%
active: [6] -60% | [19] -76.4% | [9] -78.9% | [10] -48% | [18] -64.3% | [12] -64.6%

O=C1c2cccc3cccc(c23)C(=O)N1CCCCCCCCCCN1C(=O)c2cccc3cccc(c23)C1=O
inactive: [1] 112% | [2] 96.4% | [3] 111% | [4] 104% | [5] 102% | [6] 108% | [8] 109% | [19] 119% | [9] 123% | [10] 103% | [18] 113% | [11] 108% | [12] 96.6% | [13] 100% | [14] 95.3% | [15] 102% | [17] 119%

CCS(=O)(=O)Nc1cccc(Nc2c3cccc(C)c3nc3c(C)cccc23)c1OC
active: [2] -6.89% | [4] 8.84% | [5] 3.23% | [6] -11.8% | [8] -42.1% | [9] 2.74% | [10] 8.19% | [14] -7.84% | [15] -41.3%
inactive: [1] 11.1% | [3] 49.1% | [19] 27.1% | [18] 21.5% | [11] 59.9% | [12] 34.6% | [13] 20.4% | [17] 17.2%

ClCCn1cnc2c(SCc3ccccc3Cl)ncnc21
inactive: [1] 53.1% | [2] 57% | [3] 40.4% | [4] 64% | [6] 62.3% | [8] 33% | [19] 41.7% | [9] 25.4% | [10] 13% | [18] 43% | [11] 66.5% | [13] 31.3% | [15] 30.9% | [16] 58.7%
active: [5] 2.49% | [14] 8.93%

O=[N+]([O-])c1ccc(Sc2nc(Cl)nc(NC3CCCC3)n2)cc1
active: [1] -70.2% [100 µM] | [2] -44.4% [100 µM] | [3] -92.2% [100 µM] | [4] -78.9% [100 µM] | [5] -51.1% [100 µM] | [6] -74.7% [100 µM] | [8] -83.5% [100 µM] | [19] -61.5% [100 µM] | [9] -100% [100 µM] | [10] -32.1% [100 µM] | [18] -80.9% [100 µM] | [11] -90.3% [100 µM] | [12] -75.4% [100 µM] | [13] -93% [100 µM] | [14] -93.9% [100 µM] | [17] -94.6% [100 µM]

O=C(Nc1cccc(-n2ccc3c(NC(=O)c4ccccc4)nccc32)c1)c1ccc(Cl)c(Cl)c1
active: [1] -31.3% | [3] -61.6% | [4] -82.2% | [5] -67.8% | [6] -31.9% | [8] -93% | [19] -27.7% | [9] -73.3% | [18] -56% | [11] -53.9% | [12] -92.7% | [13] -55% | [14] -69.8% | [15] -71.2% | [17] -83.4%
inactive: [2] 31.1%
